PubChem BioAssay AID1443 (Sanford-Burnham Center for Chemical Genomics, 2008)
Hit rate of the full screen: of about 220,000 compounds, about 880 (0.4%) were called active.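 The calls were made as follows: active = cell killing above 50% in the first pass at 4 µM, then a duplicate retest at 5 µM averaging 50% or more; inactive = the rest.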 The sample as a whole holds a higher share of actives than the screen did.

Assay: PPC-1 cell viability loss under TRAIL – PPC-1 cells, ATPLite luminescence, uHTS, TRAIL potentiator project, primary screen (AID 1443);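 also: plate controls were cells with TRAIL plus DMSO for no effect and medium-only wells lacking cells for full effect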
Conditions: PPC-1 cells + TRAIL, active compounds read high; at 4 µM unless noted

Row | SMILES | cell killing (% activity)
1 | O=C1CC(=O)N(Cc2ccccc2)C(=O)N1CCCCCCN1C(=O)CC(=O)N(Cc2ccccc2)C1=O | 12.3% (inactive)
2 | COc1cccc(-c2nc3ccc(N4CCN(C)CC4)cc3[nH]2)c1 | 85.4% [at 5 µM] (active)
3 | COc1ccc(C2N3CC(C)(C)CN23)cc1 (stereo not given) | 15.2% (inactive)
4 | Cc1nc2ccc(N3CCN(C)CC3)cc2nc1C | -0.5% (inactive)
5 | CN1CCN(c2cc(N3CCNCC3)ccc2[N+](=O)[O-])CC1 | 3.5% (inactive)
